Source: PubChem
Cl transport mod – KCC2 cotransporter modulators, thallium flux, primary screen, cell-based, HEK293 KCC2, FluoZin-2 fluorescence, MLSMR; AID 1456, 2008; B-score of Tl+ flux slope (higher = more flux/activation; lower = inhibition) at 10 µM; Solute carrier family 12 member 5 (Homo sapiens), Q9H2X9; KCC2 cells, thallium flux FluoZin-2 fluorescence; hit rate 2.2% among 190,000;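 active = thallium flux slope and its plate-corrected score both differing from the plate sample mean at a set confidence after two filtering rounds, in either direction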;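 also: slope of fluorescence scaled to starting intensity during 10 to 20 s after thallium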
Target sequence (Q9H2X9 whole entry, looked up): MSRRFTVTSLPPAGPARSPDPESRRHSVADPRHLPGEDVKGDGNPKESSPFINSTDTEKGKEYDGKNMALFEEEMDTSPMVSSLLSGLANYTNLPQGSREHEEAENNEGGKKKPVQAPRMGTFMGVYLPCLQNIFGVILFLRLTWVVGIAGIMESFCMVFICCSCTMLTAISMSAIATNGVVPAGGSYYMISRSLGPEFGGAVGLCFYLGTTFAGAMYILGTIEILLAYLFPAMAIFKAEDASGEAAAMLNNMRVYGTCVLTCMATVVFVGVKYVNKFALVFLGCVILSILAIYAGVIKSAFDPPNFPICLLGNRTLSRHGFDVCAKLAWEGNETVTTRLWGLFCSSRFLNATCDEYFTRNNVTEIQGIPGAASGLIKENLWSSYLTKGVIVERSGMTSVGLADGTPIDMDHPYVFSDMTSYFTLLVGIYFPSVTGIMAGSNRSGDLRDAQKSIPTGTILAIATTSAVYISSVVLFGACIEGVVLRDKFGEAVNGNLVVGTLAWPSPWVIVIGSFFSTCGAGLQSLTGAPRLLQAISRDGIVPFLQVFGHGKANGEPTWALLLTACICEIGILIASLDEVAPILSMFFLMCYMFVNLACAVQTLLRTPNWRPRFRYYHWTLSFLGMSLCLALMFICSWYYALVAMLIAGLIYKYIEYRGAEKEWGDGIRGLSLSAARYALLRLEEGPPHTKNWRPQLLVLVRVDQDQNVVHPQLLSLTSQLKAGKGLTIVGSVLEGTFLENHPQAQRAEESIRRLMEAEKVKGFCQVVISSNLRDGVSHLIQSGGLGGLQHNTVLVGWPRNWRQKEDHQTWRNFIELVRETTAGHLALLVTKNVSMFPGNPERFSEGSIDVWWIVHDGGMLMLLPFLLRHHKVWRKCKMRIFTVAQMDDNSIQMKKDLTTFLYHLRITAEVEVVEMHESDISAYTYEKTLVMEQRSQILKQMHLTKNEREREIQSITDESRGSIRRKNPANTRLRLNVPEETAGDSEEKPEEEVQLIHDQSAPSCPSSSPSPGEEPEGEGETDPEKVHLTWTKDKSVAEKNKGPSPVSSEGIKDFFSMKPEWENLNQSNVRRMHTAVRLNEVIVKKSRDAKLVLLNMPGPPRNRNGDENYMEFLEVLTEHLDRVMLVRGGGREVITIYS
Calpain2 inh – inhibitors of pig calpain II, primary screen, biochemical, fluorogenic peptide substrate, 1536-well | purified calpain II, 30 min | inhibition, % at 16 µM | hit rate 0.37% among 220,000 | AID 1236, 2008;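 active = inhibition above about 50%, limit read from the data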
WT yeast gro inh – growth inhibition of WT strain, primary screen, mitochondrial fusion inhibitor project, WT and mutant strains, chemical genetic; inhibition, % at 10 µM; AID 1362, 2008; hit rate 2.1% among 190,000; mitochondrial fusion phenotypic screen; in the data active = inhibition above about 58%; tested in S. cerevisiae
ROMK primary – ROMK potassium channel modulators, primary screen, cell-based, thallium flux, MLSMR library; B-score at 10 µM; Tet-inducible ROMK, thallium flux fluorescence; actives lie on both sides; AID 1918, 2009; ATP-sensitive inward rectifier potassium channel 1 (Homo sapiens), P48048; hit rate 2% among 130,000;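 active = signal ratio slope over the read window, or its plate-corrected B-score, at least 3 SD from the plate mean, either direction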;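 also: B-score of the F/F0 ratio slope over 7 to 12 s after thallium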
L major viab – Leishmania major promastigote growth inhibition, primary screen; Leishmania major promastigotes, resazurin fluorescence viability; inhibition, % at 10 µM; hit rate 9% among 200,000; AID 1063, 2008; in the data active = inhibition above about 50%;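 also: promastigotes grown with compound for 44 hours at 28 °C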
Numbers stand for hits; 0 = inactive; - = not tested or not shown. A selection: hits, their analogues and other compounds. The true share with any hit is near 12%.

SMILES	Cl transport mod	Calpain2 inh	WT yeast gro inh	ROMK primary	L major viab
O=C(Nc1ccc(N2CCCC2)cc1)c1ccccc1F	0	0	0	-	100
COc1ccc(C(=O)Nc2ccc(N3CCCCC3)cc2)cc1Br	0	0	0	-	51.9
O=C(NC1CCCC1)c1ccc(CSCc2ccccc2F)o1	0	0	0	0	89.3
COc1ccc(Cl)cc1N(CC(=O)Nc1cccc(SC)c1)S(C)(=O)=O	-	0	0	0	61.5
Cc1ccc(NC(NC(=O)c2cccs2)C(Cl)(Cl)Cl)cc1C (stereo not given)	0	0	0	0	0
Nc1nc(Cl)cc(N2CCC(c3cc(-c4ccc(Cl)cc4)n[nH]3)CC2)n1	0	0	0	-	99.7
CCCOc1ccc2c3c(c(=O)oc2c1OCCC)CCCC3	0	0	0	-	54
COC(=O)c1ccc(N=Cc2c(C(F)(F)F)[nH][nH]c2=O)cc1	0	0	0	0	0
N=c1c2c(n(Cc3cccc(Cl)c3)c3c1CCC3)CCCC2	0	0	62	0	100
O=C1C2C3C=CC(C4CC34)C2C(=O)N1/N=C/c1c[nH]c2ccccc12 (stereo not given)	0	0	0	0	0
O=C(CN1CCOCC1)Nc1ccc(S(=O)(=O)N2CCCCCC2)cc1	-	0	0	-	0
Cc1cccc(C)c1OCC(O)CN(Cc1ccccc1O)C1CCCCC1 (stereo not given)	0	0	0	0	94
COc1ccc(C2/C=C\CN(Cc3ccncc3)CC(=O)N2Cc2ccc(F)cc2)cc1 (stereo not given)	0	0	-	-	-
COc1ccc(N(CC(=O)N2CCN(c3ccccc3)CC2)S(=O)(=O)c2c(C)noc2C)cc1	-	0	0	-	0
CCN(c1ccccc1)S(=O)(=O)c1ccc(C(=O)NCC(c2cccs2)N(C)C)cc1 (stereo not given)	0	0	0	0	90
CC(C)CNC(=S)NC1CC2CCCC(C1)N2Cc1cccs1 (stereo not given)	0	0	0	-	94.3
CCOc1ccc(NC(=O)C2CC(=O)OC2c2ccccc2)cc1 (stereo not given)	0	0	0	0	0
COc1ccccc1NC(=O)/C(=N/OCc1ccc(C#N)cc1)C(C)=O	0	0	0	0	0
COc1ccc(C(=O)NC(=S)N2CC(C)OC(C)C2)cc1 (stereo not given)	0	0	0	0	0
COc1cc(-n2c(-c3ccccc3)n[nH]c2=S)c(OC)cc1Cl	0	0	0	0	59
CC(CNCc1ccc2c(c1)OCO2)NCc1ccc2c(c1)OCO2 (stereo not given)	-	0	0	-	92.8
C=CCCCCCCCCC(=O)NN	-	0	0	-	0
COc1cccc(-n2nc3c(=O)n(Cc4ccccc4Cl)nc(C)c3c2C)c1	0	0	0	0	0
CCOC(=O)Nc1ccc2c(c1)N(C(=O)CCN1CCN(C)CC1)c1ccccc1S2	0	0	0	-	0
CCOC(=O)c1ccc(NC(=O)CSC(=S)N2CCOCC2)cc1	0	0	0	0	97.3
SMILES	Cl transport mod	Calpain2 inh	WT yeast gro inh	ROMK primary	L major viab
CCOC(=O)c1cccnc1SCC(=O)N(CC)c1cccc(C)c1	0	0	0	0	91.2
N/C(Cn1cncn1)=N\OC(=O)c1ccc(Cl)cc1Cl	0	0	0	0	0
Nc1c(S(=O)(=O)c2ccccc2)c2nc3ccccc3nc2n1CCN1CCOCC1	0	0	0	0	0
O=c1c2ccccc2nc2n1C(CSCc1ccc(Cl)cc1Cl)CS2 (stereo not given)	-	0	0	0	0
Cc1cc(NC(=O)Nc2cc(Cl)ccc2C)no1	0	0	-	-	-
Oc1ccc(-n2cccc2/C=N/n2cnnc2)cc1	0	0	0	0	0
CCCCNC(=O)CC(C(=O)N1CCc2ccccc21)n1ccnc1 (stereo not given)	0	0	-	0	88
COc1cc(/C=C2\CCc3ccccc3C2=O)cc(OC)c1OC	0	0	0	0	77
Cn1c(CN2CCN(c3cccc(Cl)c3)CC2)nc2ccccc21	0	0	0	0	68
NC(=O)c1ccc(C(F)(F)F)n(Cc2ccccc2Cl)c1=O	0	0	0	-	0
